Experimental data reported in PubChem BioAssay (NCI).
Compounds without any hit were thinned out: in the full panel of roughly 79,000, 15% have a hit. Unmarked numbers belong to inactive results. Active and inactive are the calls of the source. No stated cut-off is given here; in the data, active means growth inhibition above about 70%; inactive means the rest.

Assays:
[1] = NCI Yeast Anticancer Drug Screen. Data for the rad52 strain (AID 147);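 further: 0% = growth of vehicle-treated control cultures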; settings: S. cerevisiae rad52 mutant growth inhibition, active compounds read high
In short: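 Genetically altered yeast (DNA damage repair defect) treated with compound; inhibition calculated relative to vehicle.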

[2] = NCI Yeast Anticancer Drug Screen. Data for the wt1 strain (AID 149);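 further: 0% = growth of vehicle-treated wt1 cultures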; settings: S. cerevisiae wt1 strain (SPY 50644) growth inhibition, active compounds read high
In short: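 The wt1 strain was treated with compounds, and growth was compared with vehicle-treated cultures to give inhibition.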

[3] = NCI Yeast Anticancer Drug Screen. Data for the rad50EPP+ strain (AID 151);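 further: 0% = growth of vehicle-treated control cultures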; settings: S. cerevisiae rad50 mutant strain, active compounds read high
In short: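 Strain rad50EPP+; compound exposure; % growth inhibition vs vehicle.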

[4] = NCI Yeast Anticancer Drug Screen. Data for the mgt1 strain (AID 153); settings: S. cerevisiae mgt1 mutant growth inhibition, active compounds read high
In short: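 Read-out: yeast growth inhibition vs vehicle control. Strain mgt1, drawn from a panel altered in DNA damage repair or cell cycle control.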

[5] = NCI Yeast Anticancer Drug Screen. Data for the rad50 strain (AID 155);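 further: 0% = growth of vehicle-only cultures of the same strain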; settings: S. cerevisiae rad50 strain growth inhibition, active compounds read high
In short: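 Cells are treated with compound, grown, and their growth is then scored against vehicle-only cultures of the same repair-deficient yeast strain.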

[6] = NCI Yeast Anticancer Drug Screen. Data for the mec2-1 strain (AID 157); settings: S. cerevisiae mec2-1 strain, active compounds read high
In short: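 Cells of the genetically defined mec2-1 yeast strain are incubated with test compound. Inhibition of growth is calculated against vehicle-treated controls.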

[7] = NCI Yeast Anticancer Drug Screen. Data for the rad14 strain (AID 159);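 further: 0% = growth of vehicle-treated control cultures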; settings: S. cerevisiae rad14 strain growth inhibition, active compounds read high
In short: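 Readout: yeast growth inhibition, referenced to vehicle-only cultures. Strain bears a defined alteration in DNA damage repair.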

[8] = NCI Yeast Anticancer Drug Screen. Data for the sgs1 mgt1 strain (AID 161);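 further: 0% = growth of cultures given vehicle only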; settings: S. cerevisiae sgs1 mgt1 strain, active compounds read high
In short: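 Test agents were incubated with a DNA-repair-mutant yeast strain. Growth was then read and compared against vehicle-treated controls.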

[9] = NCI Yeast Anticancer Drug Screen. Data for the CLN2oe strain (AID 163);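 further: 0% = growth of vehicle-only control cultures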; settings: S. cerevisiae CLN2oe strain, active compounds read high
In short: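 Strain altered in cell-cycle control, incubated with compound; growth compared to solvent-treated controls.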

[10] = NCI Yeast Anticancer Drug Screen. Data for the cln2 rad14 strain (AID 165);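 further: 0% = growth equal to vehicle treated cultures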; settings: S. cerevisiae cln2 rad14 strain, active compounds read high
In short: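 The screen exposed genetically defined yeast (cln2 rad14) to test compounds and scored growth inhibition relative to vehicle-treated controls.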

[11] = NCI Yeast Anticancer Drug Screen. Data for the bub3 strain (AID 167); settings: S. cerevisiae bub3 mutant strain, active compounds read high
In short: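 Part of a panel of yeast mutants defective in DNA damage repair or cell cycle regulation. Each strain is grown with compound, and inhibition is calculated relative to solvent-treated cultures.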

[12] = NCI Yeast Anticancer Drug Screen. Data for the wt2 strain (AID 169);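 further: 0% = growth of vehicle-treated yeast cultures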; settings: S. cerevisiae wt2 strain growth inhibition, active compounds read high
In short: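 Steps: yeast strain treated with compound; growth recorded; inhibition calculated relative to cultures given vehicle alone.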

[13] = NCI Yeast Anticancer Drug Screen. Data for the mlh1 strain (AID 171);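 further: 0% = growth of vehicle-treated control cultures of the same strain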; settings: S. cerevisiae mlh1 strain growth inhibition, active compounds read high
In short: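 Yeast screen: mutant strain plus compound, growth scored against vehicle control wells.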

[14] = NCI Yeast Anticancer Drug Screen. Data for the sgs1 strain (AID 173);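 further: 0% = growth of vehicle-only control cultures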; settings: S. cerevisiae sgs1 mutant, active compounds read high
In short: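 Inhibition of yeast growth served as the measure. The mutant strain was treated with each compound, and growth was normalised to cultures receiving vehicle alone.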

[15] = NCI Yeast Anticancer Drug Screen. Data for the mlh1 rad18 strain (AID 175); settings: S. cerevisiae mlh1 rad18 strain growth inhibition, active compounds read high
In short: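 Compound-treated yeast growth, normalised to vehicle controls. Strain bears defined DNA repair mutations.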

[16] = NCI Yeast Anticancer Drug Screen. Data for the rad18 strain (AID 177); settings: S. cerevisiae rad18 mutant growth inhibition, active compounds read high
In short: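 Inhibition values reflect reduced yeast growth compared with vehicle-treated controls, using a strain engineered with a DNA damage repair defect.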

[17] = at 5.0 µM (retest, dose inferred, filed as 0.5)
[18] = at 50.0 µM (retest, dose inferred, filed as 5.0)

Which results are given for `CCOc1c(N=Nc2ccccc2OC)c(C)nn1C(=S)S`?
growth inhibition ([1]; at 1.2 µM): 0%; growth inhibition ([1]; at 3.7 µM): 3%; growth inhibition ([1]; at 11.0 µM): 11%; growth inhibition ([1]; at 33.0 µM): 39%; growth inhibition ([1]; at 100.0 µM): 79% (active); growth inhibition ([2]; at 1.2 µM): -1%; growth inhibition ([2]; at 3.7 µM): 1%; growth inhibition ([2]; at 11.0 µM): 4%; growth inhibition ([2]; at 33.0 µM): 17%; growth inhibition ([2]; at 100.0 µM): 52%; growth inhibition ([3]; at 1.2 µM): 2%; growth inhibition ([3]; at 3.7 µM): 14%; growth inhibition ([3]; at 11.0 µM): 26%; growth inhibition ([3]; at 33.0 µM): 54%; growth inhibition ([3]; at 100.0 µM): 79% (active); growth inhibition ([4]; at 1.2 µM): -2%; growth inhibition ([4]; at 3.7 µM): 1%; growth inhibition ([4]; at 11.0 µM): 3%; growth inhibition ([4]; at 33.0 µM): 18%; growth inhibition ([4]; at 100.0 µM): 74% (active); growth inhibition ([5]; at 1.2 µM): -1%; growth inhibition ([5]; at 3.7 µM): -1%; growth inhibition [5, 17]: -2%; growth inhibition ([5]; at 11.0 µM): 8%; growth inhibition ([5]; at 33.0 µM): 22%; growth inhibition [5, 18]: 36%; growth inhibition ([5]; at 50.0 µM): 98.5% (active); growth inhibition ([5]; at 100.0 µM): 65%; growth inhibition ([6]; at 1.2 µM): -1%; growth inhibition ([6]; at 3.7 µM): 0%; growth inhibition [6, 17]: -7%; growth inhibition ([6]; at 11.0 µM): 2%; growth inhibition ([6]; at 33.0 µM): 19%; growth inhibition [6, 18]: 4%; growth inhibition ([6]; at 50.0 µM): 97.8% (active); growth inhibition ([6]; at 100.0 µM): 60%; growth inhibition ([7]; at 1.2 µM): 4%; growth inhibition ([7]; at 3.7 µM): -1%; growth inhibition ([7]; at 11.0 µM): 4%; growth inhibition ([7]; at 33.0 µM): 4%; growth inhibition ([7]; at 100.0 µM): 78% (active); growth inhibition [8, 17]: 4%; growth inhibition [8, 18]: 49%; growth inhibition ([8]; at 50.0 µM): 97.7% (active); growth inhibition ([9]; at 1.2 µM): -6%; growth inhibition ([9]; at 3.7 µM): 0%; growth inhibition ([9]; at 11.0 µM): -3%; growth inhibition ([9]; at 33.0 µM): 7%; growth inhibition ([9]; at 100.0 µM): 59%; growth inhibition [10, 17]: -45%; growth inhibition [10, 18]: 4%; growth inhibition ([10]; at 50.0 µM): 98% (active); growth inhibition ([11]; at 1.2 µM): -7%; growth inhibition ([11]; at 3.7 µM): -1%; growth inhibition [11, 17]: -25%; growth inhibition ([11]; at 11.0 µM): 15%; growth inhibition ([11]; at 33.0 µM): 34%; growth inhibition [11, 18]: 50%; growth inhibition ([11]; at 50.0 µM): 98% (active); growth inhibition ([11]; at 100.0 µM): 67%; growth inhibition ([12]; at 1.2 µM): 0%; growth inhibition ([12]; at 3.7 µM): 3%; growth inhibition ([12]; at 11.0 µM): 10%; growth inhibition ([12]; at 33.0 µM): 32%; growth inhibition ([12]; at 100.0 µM): 75% (active); growth inhibition ([13]; at 1.2 µM): -3%; growth inhibition ([13]; at 3.7 µM): 0%; growth inhibition ([13]; at 11.0 µM): 4%; growth inhibition ([13]; at 33.0 µM): 4%; growth inhibition ([13]; at 100.0 µM): 65%; growth inhibition ([14]; at 1.2 µM): -1%; growth inhibition ([14]; at 3.7 µM): 3%; growth inhibition ([14]; at 11.0 µM): 14%; growth inhibition ([14]; at 33.0 µM): 45%; growth inhibition ([14]; at 100.0 µM): 86% (active); growth inhibition [15, 17]: -30%; growth inhibition [15, 18]: 56%; growth inhibition ([15]; at 50.0 µM): 98.3% (active); growth inhibition ([16]; at 1.2 µM): -11%; growth inhibition ([16]; at 3.7 µM): -3%; growth inhibition ([16]; at 11.0 µM): 4%; growth inhibition ([16]; at 33.0 µM): 32%; growth inhibition ([16]; at 100.0 µM): 70% (active)

What does the source list for `CCCCc1ccc(-n2c(C)c(COC(=O)NC)c(COC(=O)NC)c2C)cc1`?
growth inhibition ([1]; at 1.2 µM): -40%; growth inhibition ([1]; at 3.7 µM): -10%; growth inhibition ([1]; at 11.0 µM): 5%; growth inhibition ([1]; at 33.0 µM): 98% (active); growth inhibition ([1]; at 100.0 µM): 93% (active); growth inhibition ([2]; at 1.2 µM): -48%; growth inhibition ([2]; at 3.7 µM): -44%; growth inhibition ([2]; at 11.0 µM): -13%; growth inhibition ([2]; at 33.0 µM): 99% (active); growth inhibition ([2]; at 100.0 µM): 91% (active); growth inhibition ([3]; at 1.2 µM): -18%; growth inhibition ([3]; at 3.7 µM): -13%; growth inhibition ([3]; at 11.0 µM): -6%; growth inhibition ([3]; at 33.0 µM): 90% (active); growth inhibition ([3]; at 100.0 µM): 92% (active); growth inhibition ([4]; at 1.2 µM): -43%; growth inhibition ([4]; at 3.7 µM): -41%; growth inhibition ([4]; at 11.0 µM): 19%; growth inhibition ([4]; at 33.0 µM): 99% (active); growth inhibition ([4]; at 100.0 µM): 94% (active); growth inhibition ([5]; at 1.2 µM): -36%; growth inhibition ([5]; at 3.7 µM): -30%; growth inhibition [5, 17]: 19%; growth inhibition ([5]; at 11.0 µM): 31%; growth inhibition ([5]; at 33.0 µM): 93% (active); growth inhibition [5, 18]: 95% (active); growth inhibition ([5]; at 50.0 µM): 90.6% (active); growth inhibition ([5]; at 100.0 µM): 90% (active); growth inhibition ([6]; at 1.2 µM): -28%; growth inhibition ([6]; at 3.7 µM): -21%; growth inhibition [6, 17]: 14%; growth inhibition ([6]; at 11.0 µM): 24%; growth inhibition ([6]; at 33.0 µM): 99% (active); growth inhibition [6, 18]: 98% (active); growth inhibition ([6]; at 50.0 µM): 92.6% (active); growth inhibition ([6]; at 100.0 µM): 93% (active); growth inhibition ([7]; at 1.2 µM): -29%; growth inhibition ([7]; at 3.7 µM): -11%; growth inhibition ([7]; at 11.0 µM): 89% (active); growth inhibition ([7]; at 33.0 µM): 97% (active); growth inhibition ([7]; at 100.0 µM): 89% (active); growth inhibition [8, 17]: 26%; growth inhibition [8, 18]: 57%; growth inhibition ([8]; at 50.0 µM): 88.5% (active); growth inhibition ([9]; at 1.2 µM): -23%; growth inhibition ([9]; at 3.7 µM): -1%; growth inhibition ([9]; at 11.0 µM): 5%; growth inhibition ([9]; at 33.0 µM): 97% (active); growth inhibition ([9]; at 100.0 µM): 94% (active); growth inhibition [10, 17]: 21%; growth inhibition [10, 18]: -28%; growth inhibition ([10]; at 50.0 µM): 81.5% (active); growth inhibition ([11]; at 1.2 µM): -36%; growth inhibition ([11]; at 3.7 µM): -39%; growth inhibition [11, 17]: 11%; growth inhibition ([11]; at 11.0 µM): 56%; growth inhibition ([11]; at 33.0 µM): 99% (active); growth inhibition [11, 18]: 4%; growth inhibition ([11]; at 50.0 µM): 85.5% (active); growth inhibition ([11]; at 100.0 µM): 88% (active); growth inhibition ([12]; at 1.2 µM): -24%; growth inhibition ([12]; at 3.7 µM): -10%; growth inhibition ([12]; at 11.0 µM): 5%; growth inhibition ([12]; at 33.0 µM): 98% (active); growth inhibition ([12]; at 100.0 µM): 94% (active); growth inhibition ([13]; at 1.2 µM): -39%; growth inhibition ([13]; at 3.7 µM): -18%; growth inhibition ([13]; at 11.0 µM): 83% (active); growth inhibition ([13]; at 33.0 µM): 97% (active); growth inhibition ([13]; at 100.0 µM): 87% (active); growth inhibition ([14]; at 1.2 µM): -3%; growth inhibition ([14]; at 3.7 µM): -2%; growth inhibition ([14]; at 11.0 µM): 47%; growth inhibition ([14]; at 33.0 µM): 98% (active); growth inhibition ([14]; at 100.0 µM): 91% (active); growth inhibition [15, 17]: 18%; growth inhibition [15, 18]: 98% (active); growth inhibition ([15]; at 50.0 µM): 91.2% (active); growth inhibition ([16]; at 1.2 µM): -27%; growth inhibition ([16]; at 3.7 µM): -1%; growth inhibition ([16]; at 11.0 µM): 59%; growth inhibition ([16]; at 33.0 µM): 95% (active); growth inhibition ([16]; at 100.0 µM): 77% (active)
